The supplement of paper PMC6555819

Tests used:
Assay in all cases: PBM binding z-score (relative to random genomic background probes); higher = stronger binding; sequences stand for … in GC…GCGATTGACAGCGTAGAATGAAGG
[1] = test system: PPARg:RXRa DBDmut IVT, anti-RXR (DBD mutation: RXRa K156A/R161A, NR concentration 270 nM, RXRa partner concentration 90 nM)
How it was run: (§1)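 Each nuclear receptor dimer, without ligand, was incubated for 1 h on custom Agilent 4×180K protein-binding microarrays. Binding was detected with antibodies against each partner (one per run), and scanned fluorescence was regression-normalized. The binding z-scores are referenced to random human genomic background probes.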

[2] = test system: PPARg:RXRa IVT, anti-PPARg (NR concentration 270 nM, RXRa partner concentration 90 nM)
How it was run: as §1

[3] = test system: PPARg DBDmut:RXRa IVT, anti-PPARg (DBD mutation: PPARg1 K132A/R137A, NR concentration 270 nM, RXRa partner concentration 90 nM)
How it was run: as §1

[4] = test system: PPARg DBDmut IVT, anti-PPARg (DBD mutation: PPARg1 K132A/R137A, NR concentration 270 nM)
How it was run: as §1

[5] = test system: PPARg homodimer (NR concentration 180 nM)
How it was run: as §1

[6] = test system: PXR:RXRa (NR concentration 270 nM, RXRa partner concentration 90 nM)
How it was run: as §1

[7] = test system: PXR homodimer (NR concentration 270 nM)
How it was run: as §1

[8] = test system: RARa:RXR (NR concentration 270 nM, RXRa partner concentration 90 nM)
How it was run: as §1

[9] = test system: RARa homodimer (NR concentration 270 nM)
How it was run: as §1

[10] = test system: RARb:RXRa (NR concentration 270 nM, RXRa partner concentration 90 nM)
How it was run: as §1

Sequence | PBM binding z-score [1] | PBM binding z-score [2] | PBM binding z-score [3] | PBM binding z-score [4] | PBM binding z-score [5] | PBM binding z-score [6] | PBM binding z-score [7] | PBM binding z-score [8] | PBM binding z-score [9] | PBM binding z-score [10]
ACTAGCAGGGCAAGGGTCACTCAAGATTAGTCCG | 2.1 | 4.69 | -0.137 | -0.877 | 1.91 | 3.4 | -0.121 | 4.49 | 0.318 | 3.46
CCTCCTGGGCCAAGGTCATTGATCAGTCAAAGCA | -0.293 | 1.48 | -1.33 | -1.61 | 1.55 | 3.38 | 0.83 | 3.49 | -0.129 | 3.47
CAGCCTAGGTCAGGCCCAGTATAGGAGGAACGTT | 0.76 | 1.39 | -0.686 | -1.02 | 0.325 | -0.0342 | -0.609 | 0.588 | -0.629 | 3.2
CAAACTAGCTCACCGGAAGGTCAAAGTCCGCATG | 0.993 | 1.36 | -0.25 | 0.542 | 2.25 | 3.37 | 1.23 | 3.64 | 0.685 | 3.17
TTGAGTAGGTTACCAATGGGGCATTCAGCTTTCT | 4.77 | 4.38 | 0.923 | 0.772 | 0.846 | 0.242 | -0.056 | 0.279 | 0.0397 | 1.19
ATCGAAAGGTCGTGAGGTGGGTATACAGAAAGGC | -0.234 | 1.94 | 0.885 | 1.49 | 3.69 | 3.36 | 0.721 | 4.17 | 1.39 | 4.05
TCTCCGAGGACACGAAAGGTCAGAGCTCGACATC | 1.67 | 1.97 | 0.778 | 0.343 | 2.54 | 4.22 | 0.558 | 4.27 | 0.52 | 4.47
ACTAGTTGGTCAGCTGAGTTCACACACAATTCGG | 1.2 | 1.32 | 0.662 | 0.707 | 0.775 | 5.66 | 6.87 | 2.32 | 0.2 | 2
ACAGACAGGTGAGGAAGGTAACTCAGGCTATCAT | 0.129 | 0.785 | 0.395 | -0.587 | -0.277 | -0.058 | -0.158 | 0.108 | 0.0819 | 0.494
CTCGAAAGGTTGTGCTCAGGTGAGTATACCAAAC | -0.27 | -0.00807 | -0.154 | -0.108 | 0.203 | 0.645 | -0.0824 | 1.38 | 0.121 | 1.2
TCTCGGAGGACGCGAAGGTCAGAGCTTTCCAGAG | 0.846 | -0.0947 | -1.23 | -1.47 | 0.0628 | 1.33 | -0.286 | 1.61 | -0.357 | 2.7
GCTAGCAGGCCATTTGGGTCACTTAATGACGGGC | 1.56 | 1.89 | -0.44 | -0.938 | -0.528 | 0.407 | -0.077 | 0.758 | -1.06 | 1.3
CTTCCAAGGTGAACAAGGTCGTTGATTACTATTC | 2.37 | 2.58 | 0.501 | -0.605 | 0.985 | 2.6 | 1.19 | 1.97 | -0.158 | 2.18
CCGACTTGGGCAAGGTTACCATAACGCACAGCCA | 0.0909 | 0.144 | -0.175 | -0.816 | 0.358 | 0.327 | 0.162 | 0.774 | 0.309 | 0.889
GCCGCTAGGTCAACTGATGGTCAGCTAAAGCTCG | 4.39 | 3.8 | -0.418 | -0.213 | 1.56 | 1.55 | -0.4 | 3.04 | 0.102 | 4.35
CCGAGTATGTTATGGGGCATTCAGGCAACGGTGA | 0.63 | 0.892 | -0.0498 | -0.0954 | 0.937 | 0.0662 | 0.093 | 0.394 | 0.535 | 0.242

Sequence | PBM binding z-score [1] | PBM binding z-score [2] | PBM binding z-score [3] | PBM binding z-score [4] | PBM binding z-score [5] | PBM binding z-score [6] | PBM binding z-score [7] | PBM binding z-score [8] | PBM binding z-score [9] | PBM binding z-score [10]
ACTAGCAGTCCAAGTTTGGGTCACTCAAACAAAG | -0.573 | 0.678 | -0.264 | -0.283 | -0.0489 | 0.921 | -0.137 | 1.4 | -0.47 | 1.24
CTCGATAGGTCGGTTGAGGTGAGTATACGGATAA | -0.342 | 0.362 | 0.83 | 0.287 | 0.144 | 1.21 | 0.123 | 1.11 | -0.0628 | 1.17
CGAACTAGGTCTAGGACAGTGAATCTCCGCACGC | 2.28 | 1.58 | -0.66 | -0.934 | -0.583 | -0.626 | -0.327 | -0.766 | -0.883 | -0.221
TCATATAGGTAAACAGGTGAAATTCCGTAAGTTA | 4.59 | 4.41 | 1.27 | 1.49 | 1.3 | 1.03 | 0.625 | 1.67 | 2.19 | 0.689
GCGACTGGGGCATCAGCAGCTTACCATAACTTAA | 4.14 | 2.77 | -0.78 | -0.628 | -0.268 | -0.462 | -0.432 | -0.454 | -0.449 | 0.116
ACAGACAGGTGATGAGGGTAACTCAGGCTATCAT | -0.0163 | 0.685 | -0.934 | 0.0306 | 0.543 | 0.296 | -0.131 | 0.591 | -0.698 | 0.496
TCGAGTAGGTTACCAATGGGGAATTCAGCTTTCT | 3.57 | 2.58 | -0.097 | -0.739 | -0.227 | -0.148 | -1.08 | 0.0848 | -1.2 | 0.621
GCGACTGGGGCATCATCAGGTTACCATAACTTAA | 4.15 | 3.3 | -0.137 | -0.42 | 0.121 | 0.266 | -0.0234 | 1.05 | -0.63 | 0.767
CCTACTGGGCCAAAAAGGTTATTGATGCCGATAA | 3.45 | 2.94 | -0.965 | -0.43 | 0.601 | 0.934 | 0.529 | 1.67 | 0.386 | 1.15
AGCGAAAGGTCGACGAGGTGAGTATACACCGTTT | 0.519 | 1.89 | 0.248 | 0.154 | 1.07 | 2.86 | 0.276 | 3.47 | -0.0264 | 3.84
CCTGCTAGGTCAATGATCAGCTAAAGCAGCTCGC | 4.45 | 3.19 | -0.369 | -0.701 | 1.17 | 0.559 | -0.751 | 1.13 | -0.385 | 3.62
AGTCCAAGTTCAGGACGAGGTAACGTAAAGCACG | -0.641 | 0.15 | -0.559 | -0.0596 | 0.572 | 1.93 | 0.749 | 1.34 | -0.0097 | 2.56
GCTAGCAGGCCATTTAGGTCACTCAATGACGGGC | 1.71 | 2.41 | -0.196 | -1.01 | -0.0591 | 0.564 | 0.12 | 0.658 | -0.306 | 1.8
CCTCGGAGGAAAACAGGAGGTCAGAGCTGCCAGA | -0.518 | 0.00562 | -1.65 | -1.51 | 1.04 | 1.5 | 0.172 | 1.95 | 0.262 | 1.53
ATCTCTAGGTAAGACTCAGTTCAGAGAAGAACGC | 1.92 | 1.16 | 1.58 | 0.9 | 1.02 | 0.856 | 1.56 | 0.299 | 0.962 | 0.134
CCAGACAGGTCAGAAGGTAACTCAGCCTCGATTA | 1.41 | 1.15 | -0.393 | -1.03 | 2.19 | 1.21 | 0.153 | 2.1 | 0.911 | 3.49
